{"source": "ChEMBL document CHEMBL1157539", "about": "“Thousands of chemical starting points for antimalarial lead identification” (Nature, 2010)", "data": [{"test_system": "Plasmodium falciparum", "test": "GSK_TCMDC: Inhibition of Plasmodium falciparum 3D7 in whole red blood cells, using parasite LDH activity as an index of growth. Test compounds present at 2uM", "assay_type": "functional", "units": {"Inhibition": "%"}, "values": [{"smiles": "COc1cccc(C(=O)Nc2sc3c(c2C(N)=O)CCCC3)c1OC", "Inhibition": 99}, {"smiles": "CCCN(Cc1nnc(-c2cccs2)o1)C(=O)CSc1nnnn1-c1ccc(C)c(C)c1", "Inhibition": 96}, {"smiles": "CCOC(=O)c1ccc(-c2c(C(F)(F)F)noc2-c2cc(CC)c(OC)cc2O)o1", "Inhibition": 100}, {"smiles": "O=C(Nc1ccc2c(c1)CCCN2S(=O)(=O)c1cccs1)c1cc([N+](=O)[O-])ccc1Cl", "Inhibition": 93}, {"smiles": "COc1cccc2cc(C(=O)N[C@@H](CC(C)C)C(=O)N[C@H](/C=N/N3C(=O)CN(Cc4ccccc4)C3=O)CCc3ccccc3)oc12", "Inhibition": 85}, {"smiles": "CCOC(=O)CCCCCNC[C@H](O)c1ccccc1.Cl", "Inhibition": 98}, {"smiles": "COc1c(C2CCN(CCCCNC(=O)C=Cc3cc4cc(Cl)ccc4o3)CC2)ccc2c1CCCC2", "Inhibition": 87}, {"smiles": "O=C(Nc1ccc(C(=O)N(Cc2ccc3c(c2)OCO3)C2CCCC2)cc1)c1cccs1", "Inhibition": 97}, {"smiles": "Cc1cccc2nc(-c3cccc(-c4ccc(CN5CCN(CCO)CC5)cc4)c3)[nH]c12.O=C(O)C(F)(F)F", "Inhibition": 100}, {"smiles": "CN1CCN(c2ccnc3ccc(NC(=O)Nc4c(Cl)cccc4Cl)cc23)CC1", "Inhibition": 96}, {"smiles": "COc1cc(F)c2nccc([C@@H](O)CN3CCC(NCc4nc5cccc(F)c5[nH]4)CC3)c2c1.O=C(O)C(=O)O", "Inhibition": 99}, {"smiles": "CN1CCN(c2ccc(Nc3nccc(-c4c(-c5cccc(NC(=O)c6c(F)cccc6F)c5)nn5ccccc45)n3)cc2)CC1", "Inhibition": 98}, {"smiles": "COc1cc(OC)cc(C(=O)N2CCOC(CCN3CCC(c4ccccc4)CC3)(c3ccc(Cl)c(Cl)c3)C2)c1", "note": "(stereo not given)", "Inhibition": 85}, {"smiles": "O=C(/C=C/c1ccc(Cl)c(Cl)c1)NC1CCN(Cc2cccc(O)c2)CC1.O=C(O)C(F)(F)F", "Inhibition": 94}, {"smiles": "O=C(O)C(F)(F)F.c1cc(CNCc2ccc3c(c2)OCO3)cc(-c2cccc(CNc3ccc4ncccc4c3)c2)c1", "Inhibition": 98}, {"smiles": "Cc1cc(-c2ccc(CNCc3ccc(F)cc3)cc2)ccc1S(=O)(=O)NCCN1CCCC1.O=C(O)C(F)(F)F", "Inhibition": 100}, {"smiles": "O=C(CCN1C(=O)c2ccccc2C1=O)N1CCN(CC=Cc2ccccc2)CC1", "Inhibition": 87}, {"smiles": "Cc1cc(NC(=O)c2cccs2)ccc1OC1CCN(Cc2ccccc2)C1.O=C(O)C(F)(F)F", "note": "(stereo not given)", "Inhibition": 84}, {"smiles": "O=c1cc(NCCC(CNCc2ccc(Br)o2)NCc2cc(Br)cc(Br)c2)[nH]c2ccccc12", "note": "(stereo not given)", "Inhibition": 98}, {"smiles": "O=C(Nc1ccc(C(F)(F)F)cc1)c1cccc(S(=O)(=O)NCC2CCCN(CC3CCCCC3)C2)c1.O=C(O)C(F)(F)F", "note": "(stereo not given)", "Inhibition": 97}, {"smiles": "COc1ccc2nccc([C@@H](O)CN3CCC(NCc4ccc5nnsc5c4)CC3)c2c1.O=C(O)C(=O)O", "Inhibition": 99}, {"smiles": "O=C(NCC1CCC(CNCCCc2ccccc2)CC1)c1cc(Cl)cc(Cl)c1", "note": "(stereo not given)", "Inhibition": 89}, {"smiles": "COc1ccc2cc(C(=O)Nc3ccc4c(c3)CCN(C3CCC3)CC4)ccc2c1.O=C(O)C(F)(F)F", "Inhibition": 100}, {"smiles": "COc1cc(-c2nnc(SCC(=O)Nc3cc(C)on3)n2C)cc(OC)c1O", "Inhibition": 89}, {"smiles": "NS(=O)(=O)c1cccc(N/C=C2\\C(=O)Nc3ccc(S(=O)(=O)Cc4c(Cl)cccc4Cl)cc32)c1", "Inhibition": 92}, {"smiles": "CC(=O)c1c[nH]c(C(=O)Nc2ccc(-c3cn4ccccc4n3)cc2)c1", "Inhibition": 98}, {"smiles": "CCCCc1cc(NCC)nc(Nc2ccc(OC)cc2)n1", "Inhibition": 85}, {"smiles": "O=C(NCC1CC1)C1CCN(C(c2ccccc2)c2cc(F)cc(F)c2)CC1", "note": "(stereo not given)", "Inhibition": 99}, {"smiles": "Cc1cc(N(C)C)nc(Nc2ccc(NC(=O)Nc3ccccc3)cc2)n1", "Inhibition": 100}, {"smiles": "CC(C)N1CCC(N(Cc2ccc(-c3ccc(C(F)(F)F)cc3)cc2)C(=O)Cn2c(SCc3cccc(F)c3F)cc(=O)c3c2CCC3)CC1.O=C(O)C(O)C(O)C(=O)O", "Inhibition": 88}, {"smiles": "COC(=O)c1cccc(CNCc2cccc(-c3cccc(-c4nc5cc(F)ccc5[nH]4)c3)c2)c1.O=C(O)C(F)(F)F", "Inhibition": 100}, {"smiles": "Cc1ccc(S(=O)(=O)N2CCN(C(=O)c3cc(-c4ccccc4)n[nH]3)CC2)cc1", "Inhibition": 91}, {"smiles": "COc1ccc(C=NN=c2cc(C)[nH]c3c(C)cccc23)c2ccccc12", "Inhibition": 100}, {"smiles": "COc1cccc2cc(C(=O)N[C@@H](CC(C)C)C(=O)Nc3cc(F)ccc3Br)oc12", "Inhibition": 87}, {"smiles": "Clc1ccc(-c2cc(-c3csc(Nc4ccncc4)n3)on2)cc1", "Inhibition": 100}, {"smiles": "CN(C)CCOc1ccc(NC(=O)NC(C)(C)c2nc(-c3ccc(Cl)c(O)c3)c(-c3ccncc3)[nH]2)cc1.Cl", "Inhibition": 98}, {"smiles": "O=C(O)C(F)(F)F.OCC1CCN(Cc2cccc(-c3ccc(-c4nc5cc(F)ccc5[nH]4)cc3)c2)CC1", "Inhibition": 100}, {"smiles": "CCOc1ccc(-c2nc(NC(=O)CS(=O)(=O)c3ccccc3)sc2C)cc1", "Inhibition": 100}, {"smiles": "Fc1ccc(Nc2ccnc3cc(-c4cccc(CNCCN5CCOCC5)c4)ccc23)c(Cl)c1", "Inhibition": 100}, {"smiles": "Cc1ccc(Nc2nccc(NCC(O)c3cccc(C(F)(F)F)c3)n2)cc1", "note": "(stereo not given)", "Inhibition": 99}]}]}
